Source: the supplement of paper PMC10849652
Of roughly 7,900 targets only a part is listed; those with a hit were picked by preference. About 0.6% of all pairs of compound and target were hits.

How the values were obtained:
Test in all cases: log2 fold change, soluble protein after heating vs DMSO (PISA); higher = thermal stabilisation; K562 cells, 10 uM, 30 min; active = over 0.2 and 3.5 SD of the protein, either way, in both replicates (recomputed)
[1] = compound: CC[C@@H]1C(=O)N(C)c2cnc(Nc3ccc(C(=O)NC4CCN(C)CC4)cc3OC)nc2N1C1CCCC1
Procedure, shortened: (§1)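 K562 cells at 2×10^6 cells/mL were treated with 10 μM compound for 30 min. Aliquots were heated for 3 min across 48°C-58°C, pooled, and extracted in PBS with 0.5% NP-40 at 4°C; soluble protein was the supernatant after 21,000xg for 90 min. Soluble protein was quantified by TMTpro 16plex LC-MS/MS with channel sums equalised, and reported as log2 fold change in thermal stability against DMSO controls, with values from duplicates.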

[2] = compound: CC[C@@H]1C(=O)N(C)c2cnc(Nc3ccc(C(=O)N[C@H]4CC[C@H](N5CCN(CC6CC6)CC5)CC4)cc3OC)nc2N1C(C)C [volasertib]
Procedure, shortened: as §1

[3] = compound: CC[C@H](C)N1C=C(C2=C(C=C(C=C21)C3=CN=C(C=C3)N4CCNCC4)C(=O)NCC5=C(C=C(NC5=O)C)C)C
Procedure, shortened: as §1

[4] = compound: CC[C@H](C)[C@@H](C(=O)N[C@@H]([C@@H](C)O)C(=O)N[C@@H](CC(C)C)C(=O)[C@]1(CO1)C)NC(=O)[C@H]([C@@H](C)CC)N(C)C(=O)C [epoxomicin]
Procedure, shortened: as §1

[5] = compound: CCn1c(C(=O)N(C2CC2)C2CC2)cc2c3c(ncn3C)c(Nc3cc(C)n(C)n3)nc21
Procedure, shortened: as §1

[6] = compound: CCn1cc(-c2ccnc3[nH]c(-c4cccc(CN(C)C)c4)cc23)c(-c2ccc(NC(=O)N(C)C)cc2)n1
Procedure, shortened: as §1

[7] = compound: CN(C)CC(=O)Nc1ccc2[nH]c(=O)c3ccccc3c2c1
Procedure, shortened: as §1

[8] = compound: CN(CCOC1=CC=C(C=C1)C[C@H]2C(=O)NC(=O)S2)C3=CC=CC=N3 (racemic) [rosiglitazone]
Procedure, shortened: as §1

[9] = compound: CN1C2=C(C3=C1C(=O)N(N=C3)CC4=CC(=CC=C4)N)SC(=C2)S(=O)C
Procedure, shortened: as §1

[10] = compound: CN1CCC(CNc2ccc3ncc(-c4cccc(OC(F)(F)F)c4)n3n2)CC1
Procedure, shortened: as §1

Measured: log2 fold change

DNAH5 (UniProt Q8TE73)
inactive: [1] 0.042 | [2] 0.01 | [3] -0.079 | [4] -0.052 | [5] -0.015 | [6] -0.009 | [7] -0.031 | [8] -0.044 | [9] 0.029 | [10] 0.03

ELF1 (UniProt P32519)
inactive: [1] 0.116 | [2] -0.516 | [3] 0.185 | [4] 0.117 | [5] -0.161 | [9] 0.027

FAM118A (UniProt Q9NWS6)
inactive: [2] -0.54 | [3] 0.136 | [4] 0.118 | [6] -0.075 | [7] 0.222 | [8] -0.02 | [9] -0.007 | [10] -0.142
active: [1] -0.812

DNM2 (UniProt P50570)
active: [10] -0.349
inactive: [1] -0.013 | [2] -0.015 | [3] 0.043 | [4] 0.029 | [5] -0.002 | [6] -0.091 | [7] 0.037 | [8] 0.05 | [9] -0.044

EIF4E2 (UniProt O60573)
inactive: [1] -0.202 | [3] 0.124 | [4] 0.018 | [5] -0.053 | [7] 0.063 | [8] 0.035 | [9] -0.034
active: [2] -0.381

DPH5 isoform 5 (UniProt Q9H2P9)
Chain of UniProt Q9H2P9 (Q9H2P9 whole entry, looked up): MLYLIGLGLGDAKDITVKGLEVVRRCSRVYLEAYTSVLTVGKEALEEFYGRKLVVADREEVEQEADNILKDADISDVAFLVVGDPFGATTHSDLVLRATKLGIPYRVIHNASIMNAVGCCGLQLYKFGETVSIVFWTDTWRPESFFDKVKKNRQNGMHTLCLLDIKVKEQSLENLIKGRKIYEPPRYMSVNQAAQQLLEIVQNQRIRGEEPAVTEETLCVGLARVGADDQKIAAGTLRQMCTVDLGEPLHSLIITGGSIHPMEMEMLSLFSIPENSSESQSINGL
inactive: [1] 0.047 | [2] 0.08 | [3] -0.022 | [4] 0.049 | [5] -0.055 | [6] -0.018 | [7] -0.013 | [8] 0.013 | [9] -0.115 | [10] 0.034

FAM118B (UniProt Q9BPY3)
inactive: [1] -0.087 | [3] 0.035 | [4] 0.036 | [5] -0.008 | [6] -0.067 | [7] 0.11 | [8] 0.026
active: [2] -0.445 | [10] -0.373

CYP24A1 (UniProt Q07973)
Chain of UniProt Q07973 (Q07973 whole entry, looked up): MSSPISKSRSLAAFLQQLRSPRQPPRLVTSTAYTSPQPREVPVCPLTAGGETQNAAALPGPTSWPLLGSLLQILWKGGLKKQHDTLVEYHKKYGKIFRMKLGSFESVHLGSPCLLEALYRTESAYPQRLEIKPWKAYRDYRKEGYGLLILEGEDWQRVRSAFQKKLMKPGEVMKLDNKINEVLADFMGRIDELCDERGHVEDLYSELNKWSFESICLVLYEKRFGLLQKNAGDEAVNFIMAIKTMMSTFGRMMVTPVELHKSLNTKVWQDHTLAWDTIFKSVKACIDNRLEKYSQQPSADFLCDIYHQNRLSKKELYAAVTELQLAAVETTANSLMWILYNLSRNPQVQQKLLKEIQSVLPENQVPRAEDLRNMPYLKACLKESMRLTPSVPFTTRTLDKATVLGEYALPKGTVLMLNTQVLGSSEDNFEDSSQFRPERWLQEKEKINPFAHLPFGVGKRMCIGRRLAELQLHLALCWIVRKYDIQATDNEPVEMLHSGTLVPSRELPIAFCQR
inactive: [1] 0.252 | [2] 0.379 | [3] -0.209 | [5] -0.126 | [6] 0.065 | [7] -0.175 | [8] -0.205 | [9] 0.288 | [10] 0.198

ENTPD7 (UniProt Q9NQZ7)
inactive: [1] -0.204 | [2] -0.233 | [3] 0.08 | [4] 0.032 | [5] 0.032 | [8] 0.061 | [9] -0.021

DENND10 (UniProt Q8TCE6)
inactive: [1] -0.041 | [2] -0.241 | [3] 0.121 | [4] -0.041 | [5] -0.048 | [7] 0.076 | [8] 0.007 | [9] -0.031

DOLPP1 (UniProt Q86YN1)
inactive: [1] -0.062 | [2] -0.008 | [3] -0.052 | [5] -0.129 | [7] 0.133 | [8] -0.034

CTNNBL1 (UniProt Q8WYA6)
active: [2] -1.24
inactive: [1] -0.362 | [7] 0.012 | [8] 0.072

DHCR24 (UniProt Q15392)
Chain of UniProt Q15392 (Q15392 whole entry, looked up): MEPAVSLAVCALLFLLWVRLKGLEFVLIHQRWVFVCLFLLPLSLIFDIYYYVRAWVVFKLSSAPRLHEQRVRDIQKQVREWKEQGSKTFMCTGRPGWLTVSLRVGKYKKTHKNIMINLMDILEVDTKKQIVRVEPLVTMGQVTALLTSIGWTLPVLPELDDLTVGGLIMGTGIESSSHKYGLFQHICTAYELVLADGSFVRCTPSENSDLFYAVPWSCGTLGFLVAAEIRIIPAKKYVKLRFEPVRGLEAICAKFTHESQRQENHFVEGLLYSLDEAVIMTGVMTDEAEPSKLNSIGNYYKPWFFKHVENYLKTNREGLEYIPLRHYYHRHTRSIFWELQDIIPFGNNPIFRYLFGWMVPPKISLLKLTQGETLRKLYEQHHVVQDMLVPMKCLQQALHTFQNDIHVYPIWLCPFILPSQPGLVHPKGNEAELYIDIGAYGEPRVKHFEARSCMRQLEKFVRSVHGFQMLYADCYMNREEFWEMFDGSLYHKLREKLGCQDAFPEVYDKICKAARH
active: [2] 1.21
inactive: [1] 0.769 | [3] 0.104 | [4] -0.056 | [5] -0.1 | [6] 0.06 | [7] 0.236 | [8] 0 | [9] -0.094 | [10] 0.525

DNAJB12 (UniProt Q9NXW2)
inactive: [1] -0.045 | [2] -0.123 | [3] -0.033 | [4] -0.003 | [5] -0.096 | [6] 0.024 | [7] 0.022 | [8] 0.023 | [9] 0.068 | [10] -0.081

DYNC1I2 isoform 2 (UniProt Q13409)
inactive: [1] 0.012 | [2] 0.045 | [4] -0.06 | [5] 0.086 | [8] -0.022

EXOSC10 (UniProt Q01780)
inactive: [1] -0.048 | [2] 0.087 | [4] -0.098 | [5] -0.098 | [6] -0.222 | [7] -0.169 | [8] -0.145 | [9] 0.029 | [10] -0.003

ELAC1 (UniProt Q9H777)
active: [6] -0.488
inactive: [1] -0.067 | [2] 0.055 | [3] 0.046 | [4] -0.002 | [5] -0.073 | [7] 0 | [9] 0.079 | [10] -0.227

EBNA1BP2 (UniProt Q99848)
inactive: [1] 0.167 | [2] 0.351 | [3] 0.021 | [4] -0.343 | [5] -0.059 | [6] 0.132 | [7] -0.106 | [8] -0.25 | [9] 0.379 | [10] 0.197

DSN1 (UniProt Q9H410)
active: [2] -0.418
inactive: [1] -0.218 | [3] -0.034 | [4] -0.004 | [5] -0.107 | [7] 0.007 | [8] -0.086 | [9] -0.008

EIF4G3 isoform 3 (UniProt O43432)
Chain of UniProt O43432 (O43432 whole entry, looked up): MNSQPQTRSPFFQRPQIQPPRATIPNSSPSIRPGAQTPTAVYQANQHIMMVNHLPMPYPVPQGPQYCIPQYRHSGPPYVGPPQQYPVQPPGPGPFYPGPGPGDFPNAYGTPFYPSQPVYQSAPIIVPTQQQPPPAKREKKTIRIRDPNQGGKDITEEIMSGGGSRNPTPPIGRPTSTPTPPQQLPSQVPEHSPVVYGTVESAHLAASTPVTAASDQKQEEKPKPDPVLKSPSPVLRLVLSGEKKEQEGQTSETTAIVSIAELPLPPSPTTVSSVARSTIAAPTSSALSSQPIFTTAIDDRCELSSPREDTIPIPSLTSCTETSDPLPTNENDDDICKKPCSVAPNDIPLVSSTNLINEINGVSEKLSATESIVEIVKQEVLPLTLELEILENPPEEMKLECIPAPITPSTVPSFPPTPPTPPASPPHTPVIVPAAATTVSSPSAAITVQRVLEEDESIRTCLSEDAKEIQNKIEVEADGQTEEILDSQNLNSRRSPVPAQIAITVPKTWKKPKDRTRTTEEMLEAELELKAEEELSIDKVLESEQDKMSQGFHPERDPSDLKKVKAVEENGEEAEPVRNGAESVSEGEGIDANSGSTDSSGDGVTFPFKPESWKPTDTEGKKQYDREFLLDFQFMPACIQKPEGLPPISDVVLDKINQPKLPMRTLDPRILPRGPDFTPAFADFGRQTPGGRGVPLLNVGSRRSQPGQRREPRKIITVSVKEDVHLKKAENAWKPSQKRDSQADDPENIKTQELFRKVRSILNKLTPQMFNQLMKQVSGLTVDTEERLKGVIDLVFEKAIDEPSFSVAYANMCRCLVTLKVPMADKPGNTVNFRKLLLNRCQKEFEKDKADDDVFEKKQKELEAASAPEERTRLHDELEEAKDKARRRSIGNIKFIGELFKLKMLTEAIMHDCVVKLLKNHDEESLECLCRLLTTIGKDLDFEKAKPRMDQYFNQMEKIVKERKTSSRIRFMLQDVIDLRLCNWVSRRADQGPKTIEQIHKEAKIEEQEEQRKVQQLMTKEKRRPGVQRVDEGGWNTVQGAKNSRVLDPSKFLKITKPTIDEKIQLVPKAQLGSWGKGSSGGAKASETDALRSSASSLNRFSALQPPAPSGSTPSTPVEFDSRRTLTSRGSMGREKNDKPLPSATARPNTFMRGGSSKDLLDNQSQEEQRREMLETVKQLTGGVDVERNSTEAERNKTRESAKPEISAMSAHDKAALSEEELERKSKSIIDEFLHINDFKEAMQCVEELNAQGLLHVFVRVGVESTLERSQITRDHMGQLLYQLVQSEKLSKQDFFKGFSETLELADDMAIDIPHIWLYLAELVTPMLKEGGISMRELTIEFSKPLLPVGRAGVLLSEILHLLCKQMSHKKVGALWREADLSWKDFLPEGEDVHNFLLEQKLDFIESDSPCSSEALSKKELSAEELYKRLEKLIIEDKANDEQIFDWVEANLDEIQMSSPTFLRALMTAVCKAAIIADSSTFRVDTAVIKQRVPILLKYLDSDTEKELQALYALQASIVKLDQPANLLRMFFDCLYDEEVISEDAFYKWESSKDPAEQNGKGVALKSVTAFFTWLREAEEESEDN
inactive: [1] -0.074 | [2] -0.165 | [3] 0.007 | [5] 0.012 | [7] 0.039 | [8] 0.019 | [9] 0.021

DMXL1 (UniProt Q9Y485)
active: [10] -0.276
inactive: [1] -0.119 | [2] -0.241 | [3] 0.029 | [4] 0.026 | [5] -0.044 | [6] 0.072 | [7] 0.012 | [8] -0.032 | [9] 0.01

DAXX (UniProt Q9UER7)
inactive: [1] 0.018 | [2] -0.006 | [3] 0.204 | [5] -0.111 | [6] -0.102 | [7] -0.077 | [8] 0.047 | [9] -0.093 | [10] 0.027

CTSC (UniProt P53634)
active: [1] -0.419 | [2] -0.946 | [10] -0.433
inactive: [3] -0.034 | [4] 0.023 | [5] 0.015 | [6] -0.032 | [7] 0.146 | [8] -0.047 | [9] -0.015

ESS2 (UniProt Q96DF8)
active: [2] -0.245
inactive: [1] -0.025 | [3] -0.077 | [4] -0.012 | [5] 0.026 | [6] 0.036 | [7] -0.032 | [8] -0.008 | [9] 0.024 | [10] -0.012

FAF2 (UniProt Q96CS3)
Chain of UniProt Q96CS3 (Q96CS3 whole entry, looked up): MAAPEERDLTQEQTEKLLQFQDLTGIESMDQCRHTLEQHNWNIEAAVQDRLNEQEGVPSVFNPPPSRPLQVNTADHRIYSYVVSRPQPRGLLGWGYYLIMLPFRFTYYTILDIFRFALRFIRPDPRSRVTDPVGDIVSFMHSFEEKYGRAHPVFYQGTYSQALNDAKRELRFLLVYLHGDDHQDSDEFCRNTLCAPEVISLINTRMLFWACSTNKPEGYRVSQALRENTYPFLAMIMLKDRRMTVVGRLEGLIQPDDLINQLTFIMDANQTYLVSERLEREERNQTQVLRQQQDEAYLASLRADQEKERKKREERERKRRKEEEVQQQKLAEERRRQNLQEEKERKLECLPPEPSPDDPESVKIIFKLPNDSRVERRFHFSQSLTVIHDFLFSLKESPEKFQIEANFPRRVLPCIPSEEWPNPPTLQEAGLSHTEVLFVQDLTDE
inactive: [1] -0.095 | [3] 0.002 | [4] -0.046 | [5] 0.006 | [6] 0.018 | [7] 0.037 | [8] 0.029 | [9] 0.016 | [10] -0.069
active: [2] -0.322

DTYMK (UniProt P23919)
Chain of UniProt P23919 (P23919 whole entry, looked up): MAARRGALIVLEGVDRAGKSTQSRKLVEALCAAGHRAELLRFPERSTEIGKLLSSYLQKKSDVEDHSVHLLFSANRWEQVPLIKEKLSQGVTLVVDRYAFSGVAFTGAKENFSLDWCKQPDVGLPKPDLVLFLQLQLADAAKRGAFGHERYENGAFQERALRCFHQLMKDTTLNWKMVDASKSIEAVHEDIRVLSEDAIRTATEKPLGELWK
active: [6] -0.245
inactive: [1] 0.044 | [2] 0.171 | [3] -0.03 | [4] 0.039 | [5] -0.053 | [7] 0.01 | [8] 0.056 | [9] -0.04 | [10] -0.037

CWF19L2 (UniProt Q2TBE0)
inactive: [1] -0.051 | [2] -0.107 | [5] -0.131 | [6] 0.094 | [9] 0.231 | [10] 0.21

EEF1AKNMT (UniProt Q8N6R0)
Chain of UniProt Q8N6R0 (Q8N6R0 whole entry, looked up): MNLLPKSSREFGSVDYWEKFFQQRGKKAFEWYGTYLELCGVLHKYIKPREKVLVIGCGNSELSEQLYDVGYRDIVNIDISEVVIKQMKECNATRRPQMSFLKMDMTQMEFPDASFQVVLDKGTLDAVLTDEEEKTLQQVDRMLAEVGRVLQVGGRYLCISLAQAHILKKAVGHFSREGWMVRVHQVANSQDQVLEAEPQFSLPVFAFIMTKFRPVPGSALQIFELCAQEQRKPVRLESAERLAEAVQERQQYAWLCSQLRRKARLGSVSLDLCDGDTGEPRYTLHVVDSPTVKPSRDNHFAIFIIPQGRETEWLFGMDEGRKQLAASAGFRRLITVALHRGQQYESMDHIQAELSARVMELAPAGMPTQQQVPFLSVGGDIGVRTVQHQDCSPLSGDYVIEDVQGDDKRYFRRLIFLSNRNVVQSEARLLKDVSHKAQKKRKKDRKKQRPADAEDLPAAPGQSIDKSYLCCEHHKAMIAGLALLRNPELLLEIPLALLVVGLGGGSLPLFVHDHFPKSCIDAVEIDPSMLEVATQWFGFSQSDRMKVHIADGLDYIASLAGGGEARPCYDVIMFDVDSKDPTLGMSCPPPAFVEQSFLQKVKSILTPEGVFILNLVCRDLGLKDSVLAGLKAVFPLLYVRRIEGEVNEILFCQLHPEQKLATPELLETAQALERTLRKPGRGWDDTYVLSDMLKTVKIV
inactive: [1] -0.082 | [3] 0.111 | [4] 0.012 | [5] -0.038 | [6] 0.134 | [7] 0.092 | [8] 0.022 | [9] 0.075 | [10] -0.095
active: [2] -0.564

EPHX2 (UniProt P34913)
Chain of UniProt P34913 (P34913 whole entry, looked up): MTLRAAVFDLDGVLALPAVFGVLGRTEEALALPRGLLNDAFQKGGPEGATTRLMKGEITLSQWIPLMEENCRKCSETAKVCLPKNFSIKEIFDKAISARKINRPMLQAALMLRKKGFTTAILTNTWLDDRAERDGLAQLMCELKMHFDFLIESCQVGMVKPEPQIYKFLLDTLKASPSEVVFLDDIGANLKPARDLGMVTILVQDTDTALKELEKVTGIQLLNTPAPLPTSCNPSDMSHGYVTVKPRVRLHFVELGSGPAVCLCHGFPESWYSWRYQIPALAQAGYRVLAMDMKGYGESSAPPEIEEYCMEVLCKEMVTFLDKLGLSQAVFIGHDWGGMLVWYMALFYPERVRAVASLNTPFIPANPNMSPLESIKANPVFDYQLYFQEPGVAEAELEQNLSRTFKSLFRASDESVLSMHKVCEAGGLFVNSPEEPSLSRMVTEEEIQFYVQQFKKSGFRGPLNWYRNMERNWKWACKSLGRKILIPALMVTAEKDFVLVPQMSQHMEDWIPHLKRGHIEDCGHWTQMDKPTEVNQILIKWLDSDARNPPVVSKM
inactive: [1] 0.098 | [2] 0.117 | [3] -0.019 | [4] -0.012 | [5] -0.002 | [6] -0.032 | [7] -0.015 | [8] 0.033 | [9] 0.066 | [10] 0.091

DNAJC24 (UniProt Q6P3W2)
Chain of UniProt Q6P3W2 (Q6P3W2 whole entry, looked up): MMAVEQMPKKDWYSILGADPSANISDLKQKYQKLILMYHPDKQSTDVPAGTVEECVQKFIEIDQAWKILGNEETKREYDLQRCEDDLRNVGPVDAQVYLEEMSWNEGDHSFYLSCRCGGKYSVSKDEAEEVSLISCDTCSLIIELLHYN
inactive: [1] -0.318 | [2] -0.244 | [3] 0.029 | [4] 0.034 | [5] 0.049 | [7] -0.027 | [8] -0.01 | [9] -0.284
